Among the data in PubChem BioAssay are composite z-score and z-score values, retold here.

SMILES strings stand for the structures. Activity calls are given as the source filed them. Unless noted, no rule for the calls is given here.

Test [1] is described as follows: anti-His antibody binders, primary screen, artefact control for SMM control protein annotation, biochemical, small-molecule microarray, 635 nm fluorescence (AID 1128).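 Also: score merges feature fluorescence with signal-to-noise for each printed compound spot.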 As to conditions: anti-His Alexa647 antibody binding, higher = more signal.
The test system of test [2] is Human papillomavirus type 1a E7 protein (residues 1-88). Description: HPV1a E7 small-molecule binders, primary screen, biochemical, small-molecule microarray, residues 1-88, 635 nm (AID 1129). As to conditions: small-molecule microarray binding, fluorescence 635 nm; higher = more signal.
The target in test [3] is Focal adhesion kinase 1 (Homo sapiens) (UniProt Q05397). Description: small-molecule microarray binders of FAK, primary screen, biochemical, 635/667 nm fluorescence, BSA, DTT (AID 1130).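 Also: composite of spot emission at 667 nm and signal to noise over triplicate slides.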 The settings on record: PTK2 binding, 635 nm fluorescence, higher = more signal.
Test [4] deals with Fibrinogen (Alexa647-labelled). Kind of test: fibrinogen binders on compound microarrays, profiling panel, artefact control for SMM control-protein annotation, biochemical, small-molecule microarray, 635/667 nm fluorescence (AID 1131).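 Also: z-score merges 667 nm fluorescence with per-spot signal-to-noise over triplicate slides.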 As to conditions: fibrinogen-A647 binding fluorescence, higher = more signal.
Test [5] has as its target Follistatin (Homo sapiens) (UniProt P19883). Description: follistatin binders on small-molecule microarrays, primary screen, biochemical, small-molecule microarray, 635/667 nm fluorescence (AID 1132). The settings on record: FST binding, 635 nm fluorescence, higher = more signal.
In test [6] the target is Fibroblast growth factor 2 (Homo sapiens) (UniProt P09038). Description: FGF2 binders on small-molecule microarrays, primary screen, biochemical, small-molecule microarray, 635/667 nm fluorescence (AID 1133). The settings on record: small-molecule microarray binding, FGF2, fluorescence 635/667; higher = more signal.
Test [7] is described as follows: mitochondrial membrane potential change in A549 cells, profiling panel, cell-based, JC-1 fluorescence, basal, 24 h, 100 nL (AID 1138).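 Also: A549 lung adenocarcinoma cells under basal conditions with no added stimulus; test concentration not given here.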 As to conditions: higher = more signal.
The next test relates to Lefty1. Description: Lefty1 binders on small-molecule microarrays, primary screen, biochemical, small-molecule microarray, 635/667 nm fluorescence (AID 1139). As to conditions: small-molecule microarray binding, fluorescence 635/667; higher = more signal.
Test [8] relates to wheat germ agglutinin (Triticum aestivum), Alexa647-labelled. Kind of test: wheat germ agglutinin binders on compound microarrays, profiling panel, artefact control for SMM control-protein annotation, biochemical, small-molecule microarray, 635/667 nm fluorescence (AID 1140).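 Also: score merges 667 nm feature emission with signal to noise over triplicate slides.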 As to conditions: WGA-A647 binding, 635 nm fluorescence, higher = more signal.
The target of test [9] is Luciferin 4-monooxygenase (Photinus pyralis) (UniProt P08659). Kind of test: firefly luciferase enzyme inhibitors, primary screen, biochemical, luminescence, purified enzyme, 2006 set (AID 1141).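 Also: cell-free assay with purified firefly luciferase at 100 ng per well in PBS; test concentration not given here.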 The settings on record: SteadyGlo luminescence, 30 min, higher = more signal, called active from +8 up or from −8 down.
The test system of test [10] is Wnt5a (protein binding on small-molecule microarray). Kind of test: Wnt5a binders on small-molecule microarray, primary screen, biophysical, 635/667 nm fluorescence (AID 1142).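 Also: fluorescence read at 667 nm with signal to noise per printed feature.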 As to conditions: 635 nm fluorescence, higher = more signal.
A short description of test [11]: cell viability in Huh7 cells, primary screen, cytotoxicity control for HCV replication inhibitor project, CellTiter-Glo luminescence, basal, 48 h (AID 1143).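 Also: Huh7 hepatoma cells carrying a hepatitis C replication reporter with no stimulus; test concentration not given here.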 As to conditions: Huh7 HCV replicon, higher = more signal, called active from +8 up or from −8 down.
A short description of test [12]: P. aeruginosa biofilm formation inhibitors, primary screen, PAO1 strain, BacTiter-Glo luminescence, LB-PBS (AID 1144). As to conditions: 12 h, higher = more signal.
The nature of test [13]: CREB reporter modulators without forskolin, primary screen, cell-based, PC12, CRE-LacZ reporter, unstimulated (AID 1145). The settings on record: no forskolin, luminescence, 4.5 h, higher = more signal, called active from +8 up or from −8 down.
Test [14] is described as follows: CREB reporter modulators under forskolin, primary screen, cell-based, PC12, CRE-LacZ reporter, forskolin-stimulated (AID 1146).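 Also: PC12 cells with 6xCRE LacZ reporter stimulated by forskolin 10 µM; beta-galactosidase reporter signal reflecting CREB driven transcription.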 The settings on record: luminescence, 4.5 h, higher = more signal, called active from +8 up or from −8 down.
Test [15] has as its target Streptavidin (Streptomyces avidinii) (UniProt P22629). Description: streptavidin binders on small-molecule microarray, primary screen, artefact control for SMM compound annotation, biophysical, 635/667 nm fluorescence (AID 1147).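 Also: signal reflects streptavidin binding to arrayed compounds as a control protein.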 As to conditions: streptavidin binding, higher = more signal.
Test [16] can be described thus: small-molecule binders of probe aInhba, primary screen, biochemical, small-molecule microarray, 635/667 nm fluorescence (AID 1148).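 Also: score merges 667nm spot fluorescence with signal-to-noise for antibody binding to printed compounds.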 The settings on record: higher = more signal.
For test [17], the target named is Torsin-1A (Homo sapiens) (UniProt O14656). Description: torsin A binders from cell lysate, primary screen, small-molecule microarray, wild-type, 635/667 nm (AID 1149). The settings on record: COS7 hTOR1A-WT lysate, 635 nm fluorescence, higher = more signal.
For test [18] the target is unchanged. Description: small-molecule binders of mutant TOR1A in lysate, primary screen, cell lysate, small-molecule microarray, COS7 lysate, 635/667 nm fluorescence (AID 1150).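 Also: score pools 667 nm emission and signal to noise measuring lysate protein binding.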 As to conditions: COS7 hTOR1A mutant lysate, 635 nm fluorescence, higher = more signal.
Test [19] relates to Sonic hedgehog protein (Shh). Description: small-molecule binders of Shh protein, primary screen, biochemical, small-molecule microarray, 635/667 nm fluorescence (AID 1151).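 Also: Shh protein binding to compounds spotted on small-molecule microarray slides; score combines spot fluorescence intensity with signal-to-noise across triplicate slides.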 As to conditions: small-molecule microarray binding, 635 nm fluorescence; higher = more signal.

Chain of Follistatin (Homo sapiens) (P19883 whole entry, looked up): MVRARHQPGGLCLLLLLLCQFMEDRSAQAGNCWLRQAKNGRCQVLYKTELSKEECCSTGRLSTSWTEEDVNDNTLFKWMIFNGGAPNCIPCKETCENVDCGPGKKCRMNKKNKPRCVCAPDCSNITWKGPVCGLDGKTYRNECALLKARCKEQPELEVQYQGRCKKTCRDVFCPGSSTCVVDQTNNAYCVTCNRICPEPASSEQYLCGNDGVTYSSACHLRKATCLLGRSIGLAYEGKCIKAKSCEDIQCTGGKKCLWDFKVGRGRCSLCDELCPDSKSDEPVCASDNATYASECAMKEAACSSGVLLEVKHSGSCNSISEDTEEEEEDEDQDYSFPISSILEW
Chain of Torsin-1A (Homo sapiens) (O14656 whole entry, looked up): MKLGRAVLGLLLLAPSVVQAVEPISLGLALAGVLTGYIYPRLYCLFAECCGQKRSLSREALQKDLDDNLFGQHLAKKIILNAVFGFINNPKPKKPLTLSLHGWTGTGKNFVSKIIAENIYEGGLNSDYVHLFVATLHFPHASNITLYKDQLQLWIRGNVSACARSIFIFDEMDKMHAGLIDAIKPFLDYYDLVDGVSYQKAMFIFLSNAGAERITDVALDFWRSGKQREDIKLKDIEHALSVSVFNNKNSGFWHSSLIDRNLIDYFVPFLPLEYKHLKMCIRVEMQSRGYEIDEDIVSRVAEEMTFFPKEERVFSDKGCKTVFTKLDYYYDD
Chain of Fibroblast growth factor 2 (Homo sapiens) (P09038 whole entry, looked up): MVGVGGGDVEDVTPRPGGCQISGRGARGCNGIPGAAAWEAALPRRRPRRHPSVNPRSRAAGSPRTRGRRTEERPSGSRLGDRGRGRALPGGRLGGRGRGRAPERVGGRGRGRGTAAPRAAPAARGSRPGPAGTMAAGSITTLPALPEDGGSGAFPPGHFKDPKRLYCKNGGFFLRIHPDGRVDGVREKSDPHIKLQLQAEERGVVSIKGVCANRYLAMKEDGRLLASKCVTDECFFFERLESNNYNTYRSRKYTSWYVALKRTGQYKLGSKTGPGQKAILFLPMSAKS
Chain of Focal adhesion kinase 1 (Homo sapiens) (Q05397 whole entry, looked up): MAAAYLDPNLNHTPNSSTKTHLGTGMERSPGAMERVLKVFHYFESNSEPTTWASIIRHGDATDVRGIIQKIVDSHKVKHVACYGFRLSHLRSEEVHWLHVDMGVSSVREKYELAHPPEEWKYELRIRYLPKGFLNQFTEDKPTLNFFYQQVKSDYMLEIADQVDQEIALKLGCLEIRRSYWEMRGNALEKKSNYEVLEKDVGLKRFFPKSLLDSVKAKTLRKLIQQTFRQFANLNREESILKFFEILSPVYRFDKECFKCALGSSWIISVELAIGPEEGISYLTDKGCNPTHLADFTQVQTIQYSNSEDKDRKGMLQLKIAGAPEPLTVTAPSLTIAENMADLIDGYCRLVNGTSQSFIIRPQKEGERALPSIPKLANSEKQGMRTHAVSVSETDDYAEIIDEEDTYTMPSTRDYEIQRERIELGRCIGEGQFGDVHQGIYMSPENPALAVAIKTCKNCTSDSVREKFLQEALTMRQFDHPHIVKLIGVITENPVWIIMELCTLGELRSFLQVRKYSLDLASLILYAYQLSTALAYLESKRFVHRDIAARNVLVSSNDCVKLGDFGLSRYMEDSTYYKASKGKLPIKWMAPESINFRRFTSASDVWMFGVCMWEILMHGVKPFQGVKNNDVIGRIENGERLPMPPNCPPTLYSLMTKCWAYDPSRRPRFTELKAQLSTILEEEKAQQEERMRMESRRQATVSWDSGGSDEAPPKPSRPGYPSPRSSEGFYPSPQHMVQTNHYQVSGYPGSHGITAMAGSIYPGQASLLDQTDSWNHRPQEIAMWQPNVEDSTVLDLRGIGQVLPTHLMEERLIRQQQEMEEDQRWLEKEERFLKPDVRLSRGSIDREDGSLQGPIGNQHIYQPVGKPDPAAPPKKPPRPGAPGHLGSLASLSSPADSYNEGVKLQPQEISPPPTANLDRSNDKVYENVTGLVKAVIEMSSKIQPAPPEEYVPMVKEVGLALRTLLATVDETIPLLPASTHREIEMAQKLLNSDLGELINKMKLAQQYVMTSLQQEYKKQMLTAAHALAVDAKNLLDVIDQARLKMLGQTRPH
Chain of Streptavidin (Streptomyces avidinii) (P22629 whole entry, looked up): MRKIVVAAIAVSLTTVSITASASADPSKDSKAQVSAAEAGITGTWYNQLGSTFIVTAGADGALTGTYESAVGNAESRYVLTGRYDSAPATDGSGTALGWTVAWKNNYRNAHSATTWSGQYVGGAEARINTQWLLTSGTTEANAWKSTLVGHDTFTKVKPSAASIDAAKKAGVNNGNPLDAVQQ
Chain of Luciferin 4-monooxygenase (Photinus pyralis) (P08659 whole entry, looked up): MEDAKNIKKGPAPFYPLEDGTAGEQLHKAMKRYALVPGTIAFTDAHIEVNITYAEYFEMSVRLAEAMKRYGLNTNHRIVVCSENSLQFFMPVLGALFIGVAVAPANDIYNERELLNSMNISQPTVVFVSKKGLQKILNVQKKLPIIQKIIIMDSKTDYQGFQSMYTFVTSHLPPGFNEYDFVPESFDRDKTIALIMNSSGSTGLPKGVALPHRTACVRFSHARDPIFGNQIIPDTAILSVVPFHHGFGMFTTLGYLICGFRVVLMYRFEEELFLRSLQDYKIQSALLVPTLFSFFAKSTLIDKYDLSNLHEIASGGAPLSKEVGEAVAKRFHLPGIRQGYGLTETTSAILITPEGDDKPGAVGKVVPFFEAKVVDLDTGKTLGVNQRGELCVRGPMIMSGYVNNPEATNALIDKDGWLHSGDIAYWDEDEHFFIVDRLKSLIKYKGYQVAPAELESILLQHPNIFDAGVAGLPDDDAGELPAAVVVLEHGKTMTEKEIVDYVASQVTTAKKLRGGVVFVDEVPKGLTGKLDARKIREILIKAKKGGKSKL

With `COCC(=C=CC[C@@H](O)c1ccc(OCCO)cc1)C[C@@H](O)COCc1ccccc1`, the composite z-score in test [1] was 1.29; in test [2], 0.893; in test [3], 0.106; in test [4], -0.262; in test [5] it was 1.34; in test [6] it was 1.41. The composite z-score is 1.01 with Lefty1; 0.904 in test [8]; 1.05 in test [10]; -0.223 in [15]; 0.0345 in test [16]; 0.681 in the test with Torsin-1A (Homo sapiens) [17]. For the same molecule, the composite z-score is 1.43 in the test with Torsin-1A (Homo sapiens) [18] and 1.54 in [19]. Also, the z-score is 0.974 in test [7]; -1.7 (inactive) in test [9]; -0.959 (inactive) in [11]; -0.498 (inactive) in test [12]; 10.3 (active) in [13]; -0.487 (inactive) in test [14].

Consider `Cc1ccccc1C(O)C1C=CC2C(=O)N(c3ccccc3)C(=O)C2N1Nc1ccccc1F` (stereo not given), for which the composite z-score came out at 2.08 in [1]; 1.22 in [2]; 0.622 in test [3]; 1.06 in test [4]; 1.01 in test [5]; 0.624 in [6]. In addition, the composite z-score in the test with Lefty1 is -0.245; in test [8] it was 1.15; in [10], 0.0624; in [15], 1.14; in test [16], 0.0569; with Torsin-1A (Homo sapiens) [17], 0.575. The values for the composite z-score (with Torsin-1A (Homo sapiens) [18]; in test [19]) were 1.25 and -0.255, respectively. Further, the z-score in test [7] is -0.932; in test [9] it was -0.782 (inactive); in test [11] it was 0.198 (inactive); in test [12] it was -0.626 (inactive); in test [13] it was -1.09 (inactive); in [14], -0.283 (inactive).

In the case of `CCCCC(O)C1C=CC2C(=O)NC(=O)C2N1Nc1ccccn1` (stereo not given), the composite z-score in test [1] was 1.12; in [2] it was 0.0748; in [3], 0.205; in [4], -0.796; in test [5] it was -0.117; in test [6] it was 0.256. Also, the composite z-score in the test on Lefty1 is -0.0094; in test [8] it was 0.135; in [10], -0.0034; in test [15] it was 0.0033; in test [16], 0.0225; in the test with Torsin-1A (Homo sapiens) [17], 0.477. The composite z-score with Torsin-1A (Homo sapiens) [18] is 0.203; in test [19], -0.432. The z-score in test [7] was -0.0561; in test [9] it was -0.407 (inactive); in test [11], 0.294 (inactive); in test [12] it was -0.314 (inactive); in [13] it was -0.133 (inactive); in [14], 0.438 (inactive).

With `NC(=O)NCC#Cc1ccc2c(c1)[C@]1(C(=O)N2)[C@H](C(=O)Nc2nc3ccccc3s2)[C@H]2C(=O)O[C@H](c3ccccc3)[C@H](c3ccccc3)N2[C@@H]1c1ccc(OCCO)cc1`, the composite z-score is -0.497 in test [1]; 0.094 in [2]; 0.268 in [3]; -0.3 in test [4]; 1.37 in test [5]; 0.746 in test [6]. Besides, the composite z-score in the test on Lefty1 is -0.276; in test [8] it was 0.441; in [10] it was 0.262; in [15] it was 1.11; in [16] it was 0.264; with Torsin-1A (Homo sapiens) [17], -0.657. The composite z-score in the test with Torsin-1A (Homo sapiens) [18] is -0.628; in test [19], 0.287. Further, the z-score in [7] was -2.21; in test [9] it was -1.96 (inactive); in test [11], 0.378 (inactive); in [12] it was -1.02 (inactive); in [13], 0.182 (inactive); in test [14], -0.199 (inactive).

Take `CC(C)C[C@@H]1NC(=O)[C@H]2C[C@@H](C(=O)NCCCCCCNC(=O)CS)[C@@H](c3ccc(O)cc3)N2C1=O`: the composite z-score in [1] came out at 2.26; in test [2] it was 1.22; in test [3], 0.87; in [4], 0.0675; in test [5], 1.3; in test [6], 1.78. The composite z-score in the test on Lefty1 was 0.543; in test [8], 0.0059; in test [10], 0.472; in test [15], -0.406; in test [16], -0.179; with Torsin-1A (Homo sapiens) [17], 1. For the same molecule, the composite z-score with Torsin-1A (Homo sapiens) [18] is 0.766; in [19], 1.84. In addition, the z-score in test [7] was -1.02; in test [9], -0.938 (inactive); in test [11], 1.03 (inactive); in test [12] it was -1.02 (inactive); in [13], -0.805 (inactive); in [14], -0.732 (inactive).
